# Sampled rows, rich in hits. Any-hit rate of the full collection: about 12%.
# BAZ2B block – blocks human BAZ2B. Potency, µM (doses to about 114 µM), inactives show at the highest dose activity change, negative = inhibition, actives largely listed as inhibitors. 4.4% of 360,000 active. AID 504333. AlphaScreen BAZ2B-H3K14Ac peptide displacement; further: potency means the concentration at half of the fitted maximal effect; on the % scale 0 is the no-effect control and ±100 the full control effect; nearly all actives have a fitted effect of over 60% in size
#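 Inhibition is scored as reduced AlphaScreen emission. The BAZ2B/b-H3(5-23)K14Ac complex (50 nM each) in PBS pH 7.4, 0.01% Tween-20 meets compound (up to 110 uM) for 30 min at RT before bead addition.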
# HP1b chromo inh – blocks HP1-beta chromodomain binding to methylated histone tails | 0.56% of 390,000 active | Potency, µM (top dose mostly 114 µM), without a hit: at the highest dose activity change, negative = inhibition, usual class: inhibitors | P83916 | AlphaScreen HP1-beta / biotin-H3K9me3 peptide binding; further: potency means the concentration at half of the fitted maximal effect; nearly all actives have a fitted effect of over 70% in size
# Target sequence (P83916 whole entry, looked up): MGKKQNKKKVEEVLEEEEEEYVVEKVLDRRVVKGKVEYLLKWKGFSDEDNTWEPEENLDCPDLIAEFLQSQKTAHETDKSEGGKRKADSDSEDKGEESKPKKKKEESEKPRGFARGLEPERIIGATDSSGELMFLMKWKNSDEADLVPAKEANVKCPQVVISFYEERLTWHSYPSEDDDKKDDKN
#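 HP1-beta protein (50 nM final) preincubated 30 min at room temperature with biotinylated H3(1-18)K9me3 peptide (50 nM) in PBS pH 7.4, 0.01% Tween-20, then compound added for 30 min. AlphaScreen streptavidin donor/nickel chelate acceptor beads (10 ug/mL final), 30 min dark, luminescence read.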
# PI5P4Ka inh – PI5P4K alpha (human) kinase inhibition; PI5P4Kalpha enzyme, ADP-Glo luminescence, 60 min; stronger effect = lower value; max response, %; 1.2% of 330,000 active; AID 652105; active means max response of -50% or lower; inconclusive means between -30% and -50%; inactive means -30% or higher; further: value at the top dose of about 77 µM; on the % scale 0 is the no-effect control and ±100 the full control effect
#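 Compounds were pin-transferred onto PI5P4Kalpha and substrate in HEPES pH 7.4 buffer with EGTA, CHAPS and 5% DMSO. ATP (5 microM final) started the reaction, which ran 60 minutes at room temperature before ADP-Glo detection.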
# G9a block – inhibitors of human histone lysine methyltransferase G9a. G9a H3K9 monomethylation, AlphaScreen, 2 h. AID 504332. Potency, µM (titrated, usually from 102 µM), for inactives: at the top dose activity, negative = inhibition, usual class: inhibitors. 8.8% of 350,000 active; further: potency means the concentration at half of the fitted maximal effect; on the % scale 0 is the no-effect control and ±100 the full control effect; nearly all actives have a fitted effect of over 75% in size
# Target sequence (Q96KQ7 913-1193 limits assumed): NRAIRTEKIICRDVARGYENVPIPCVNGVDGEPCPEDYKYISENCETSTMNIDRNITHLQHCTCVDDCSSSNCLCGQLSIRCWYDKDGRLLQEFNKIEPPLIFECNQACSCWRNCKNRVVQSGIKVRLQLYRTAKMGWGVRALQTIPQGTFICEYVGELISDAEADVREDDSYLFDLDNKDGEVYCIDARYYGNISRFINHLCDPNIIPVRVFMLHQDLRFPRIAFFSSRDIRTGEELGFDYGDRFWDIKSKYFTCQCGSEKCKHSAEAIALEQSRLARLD
#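 AlphaScreen detection with an anti-monomethyl H3K9 antibody quantified product after a 2 h room-temperature reaction containing 500 nM biotinylated H3K9 peptide, 20 µM SAM and 20 nM enzyme, which had been preincubated 15 min with compound.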
# PLK1 PBD inh – blocks phosphopeptide binding to human PLK1 polo-box domain. Plk1 PBD binding of FITC phosphopeptide, fluorescence polarization. Potency, µM, for inactives: max response, negative = inhibition, most hits filed as inhibitors. 2.8% of 360,000 active. P53350; further: potency means the concentration at half of the fitted maximal effect; series mostly up to about 57 µM; on the % scale 0 is the no-effect control and ±100 the full control effect; nearly all actives have a fitted effect of over 65% in size
# JMJD2A Tudor – blocks the human JMJD2A Tudor domain | O75164 | AlphaScreen JMJD2A-Tudor / H3K4me3 peptide binding | Potency, µM (series often up to 114 µM), without a hit: at the top dose activity change, negative = inhibition, actives largely listed as inhibitors | 4.4% of 390,000 active; further: potency means the concentration at half of the fitted maximal effect; on the % scale 0 is the no-effect control and ±100 the full control effect; nearly all actives have a fitted effect of over 50% in size
# The depositor's hits bear a star; ? = inconclusive; nt = not tested or not shown; [ ] = dose if it differs, or a comment. Unless noted, the call rests on the fitted dose curve; in most records, active means well fitted curve in the direction sought with a large enough effect; inconclusive means small, poorly fitted or top-dose-only effect, or another doubt; inactive means no such curve, though single readings can be large; an effect the other way counts as inactive or inconclusive.
SMILES,BAZ2B block,HP1b chromo inh,PI5P4Ka inh,G9a block,PLK1 PBD inh,JMJD2A Tudor
CCN(CC)CCNC(=O)c1ccc(NC(=O)c2cccc(S(=O)(=O)N3c4ccccc4CC3C)c2)cc1 (centres undefined),-26%,-2%,14,2%,0%,-35%
CN1C(=O)/C(=C\c2cc(N=Nc3ccccc3)ccc2O)SC1=S,3.5µM*,-65%,-29,8.9µM*,?,40µM*
COCCn1c(CCC(=O)O)ccc1-c1cccs1,-30%,17%,8,50µM*,-13%,-15%
CCCOc1ccc(-c2nc(SCC(=O)c3ccc(Cl)cc3)n[nH]2)cc1,-21%,42%,nt,14µM*,nt,?
O=C(Nc1ncn[nH]1)c1ccccc1O,79µM*,42%,-12,0%[59 µM],0%,-27%
Cc1ccsc1/C=N/n1c(C2CCCCC2)n[nH]c1=S,6%,-12%,-4,1.4µM*,?,?
CN(CCCC1CCCC1)C(=O)CC1C(=O)NCCN1Cc1ccc(F)cc1 (centres undefined),?,19%,0,79µM*,-13%,-26%
O=C(CC(c1ccco1)S(=O)(=O)c1ccccc1)c1ccc(F)cc1 (centres undefined),-33%,-2%,nt,3.5µM*,-13%,-30%
N#Cc1ccccc1N1CCN(C(=O)c2ccc(NC(=O)c3ccc(Br)o3)cc2)CC1,50µM*,-27%,?,14%[2.33 µM],-17%,56µM*
CN(C)/C=N/C(=S)Nc1ccc(Cl)cc1,-25%,5%,0,-5%,-10%,-23%
COc1cccc(N2CCN(C(=O)c3oc4ccccc4c3NC(=O)Cc3ccc(OC)c(OC)c3)CC2)c1,?,5%,2,nt,-8%,?
COc1ccc(/C(C)=N/N=C(\C)c2ccc(OC)cc2OC)c(OC)c1,0%,8%,18,9%[59 µM],-1%,-9%
CN1CCN(S(=O)(=O)c2ccc(C#N)cc2)C(c2ccccc2)C1 (centres undefined),-4%,46%,1,?,2%,8%
CSc1nc(NCCCN(C)C)c2c3c(sc2n1)CN(C)CC3,-6%,nt,nt,50µM*,nt,nt
O=C(/C=C/c1ccc(O)c(O)c1)OCCc1ccccc1,nt,-24%,4,3.5µM*,3%,89µM*
CCCCc1nc2cc(C(=O)N3CCCCC3CCNC(C)=O)ccc2o1 (centres undefined),-4%,21%,-21,?,24µM*,?
Clc1ccc(OCCn2ccnc2)cc1Cl,50µM*,?,2,nt,-20%,5.6µM*
Cc1ccc2c(c1)c1nnc(SCC(=O)Nc3ccc(N(C)C)cc3)nc1n2CC(=O)O,?,-1%,-5,25µM*,-16%,?
C[C@@H](C[N+](C)(C)C)OC(N)=O,nt,nt,nt,11%[21.5 µM],nt,nt
CCc1ccc2[nH]c3nc(SCCN4CCOCC4)nnc3c2c1,5%,22%,0,nt,24µM*,1%
Cc1ccc(C)c(-c2cc(C(=O)Nc3cccnc3)c3ccccc3n2)c1,-24%,6%,-2,?,-12%,-23%
COc1cc(C(C)=O)ccc1OCC(=O)N(CCC1=CCCCC1)c1c(N)n(Cc2ccccc2)c(=O)[nH]c1=O,10%,28%,-3,-12%[2.33 µM],6%,-16%
COC(=O)CC1C(C)(C)C(=O)C2CC3=C4CC(=O)OC(c5ccoc5)[C@]4(C)CCC3[C@@]1(C)C2=O (some centres undefined),nt,nt,nt,-36%[2.33 µM],nt,nt
CN1CCN(C(=O)C2CCCCC2)CC1,nt,nt,nt,-38%[12.7 µM],nt,nt
CCc1ccccc1NS(=O)(=O)c1ccc2c(c1)CC(=O)N2,nt,44%,nt,11%[59 µM],nt,-23%
COc1ccc(-n2ncc3c(NCc4ccco4)ncnc32)cc1,?,15%,nt,45µM*,-4%,?

# Screens (PubChem BioAssay)
